Records with an inconclusive call do not appear. Calls of active or inactive are those of the source. Unless noted, calls come from the whole dose curve; as a rule, active = well fitted curve in the direction sought with a large enough effect in the repeat runs; inconclusive = weak or mixed curves; inactive = no such curve, though single readings can be large; an effect the other way counts as inactive or inconclusive.
Assay: qHTS assay to identify small molecule antagonists of the progesterone receptor (PR) signaling pathway - cell viability counter screen (AID 1346798); note: nearly all actives have a fitted effect of over 50% in size; note: potency is the fitted concentration of half-maximal effect
Conditions: PR-UAS-bla HEK293T viability, CellTiter-Glo luminescence, 16 h; series mostly up to 92.4 µM; activity change, negative = cytotoxicity: at the top concentration
How it was run: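 Following a 4 hr attachment, PR-UAS-bla HEK293T cells in charcoal-stripped FBS medium were exposed to compounds with R5020 for 16 hr; CellTiter-Glo was added and luminescence read after 30 min at room temperature.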
% is set by controls: 0 for no effect and ±100 for the full control effect.

Row | Structure (SMILES) | activity change, negative = cytotoxicity | Potency
1 | COC(=O)c1ccccc1CS(=O)(=O)NC(=O)Nc1nc(OC)cc(OC)n1 | -13% (inactive) | 
2 | BrCCc1ccccc1 | -9.4% (inactive) | 
3 | CN(C)CCN(C)C | -0.324% (inactive) | 
4 | ClC(Cl)(Cl)Cl | 20.3% (inactive) | 
5 | COC(=O)c1ccc(CBr)cc1 | -2.17% (inactive) | 
6 | COc1cc(CCN)cc(OC)c1OC | -9.72% (inactive) | 
7 | Oc1ccc2c3c1O[C@H]1[C@@H](O)C=C[C@H]4[C@@H](C2)NCC[C@@]341 | -8.71% (inactive) | 
8 | O=C(Cl)CCl | 4.58% (inactive) | 
9 | CCOP(=S)(OCC)Oc1ccc(Cl)cc1Cl | -14.5% (inactive) | 
10 | O=C(O)C(F)(F)C(F)(F)C(F)(F)C(F)(F)C(F)(F)C(F)(F)F |  | 48.6 µM (active)
11 | NC1(c2ccccc2)CCCCC1 | 22.7% (inactive) | 
12 | COc1ccc(CN2CCNCC2)c(OC)c1OC | -15.2% [at 42.5 µM] (inactive) | 
13 | CC(C)(C)C(=O)Cl | -0.349% (inactive) | 
14 | Cc1ccc(S(=O)(=O)N[C@@H](CCCCN)C(=O)CCl)cc1 | -10.8% [at 42.5 µM] (inactive) | 
15 | C#CC(C)(C)O | 4.52% (inactive) | 
16 | C=C(Cl)CCl | 2.37% (inactive) | 

Row | Structure (SMILES) | activity change, negative = cytotoxicity | Potency
17 | Oc1ccc(Cc2ccc(O)cc2)cc1 | 23.4% (inactive) | 
18 | O=C(O)CBr | -1.15% (inactive) | 
19 | CC#Cc1cc(C)nc(Nc2ccccc2)n1 | 14.4% (inactive) | 
20 | CCOC(=O)Nc1cccc(OC(=O)Nc2ccccc2)c1 | 8.44% (inactive) | 
21 | COC1=CC(=O)O[C@@H](/C=C/c2ccccc2)C1 | -19.4% (inactive) | 
22 | CCCC(C)(COC(N)=O)COC(N)=O | 2.32% (inactive) | 
23 | CCOC(=O)C(SP(=S)(OC)OC)c1ccccc1 (stereo unspecified) | 5.95% (inactive) | 
24 | C=C1C[C@@H]2[C@H](CC[C@]3(C)C(=O)CC[C@@H]23)[C@@]2(C)C=CC(=O)C=C12 | 22.2% [at 42.5 µM] (inactive) | 
25 | CC(Cc1ccccc1)NCCn1cnc2c1c(=O)n(C)c(=O)n2C (stereo unspecified) | 5.78% (inactive) | 
26 | COc1ccc2c(C(=O)c3ccc(Cl)cc3)c(C)n(CC(=O)O)c2c1 | -2.89% [at 42.5 µM] (inactive) | 
27 | CCC1(CC)C(=O)C=CNC1=O | -6.22% [at 42.5 µM] (inactive) | 
28 | CC1N=C(N)OC1c1ccccc1 (stereo unspecified) |  | 37.7 µM (active)
29 | O=C/C=C/c1ccco1 | 1.72% (inactive) | 
30 | O=C(Cl)/C=C/C(=O)Cl | -0.663% (inactive) | 
31 | C[C@H](N)C(=O)c1ccccc1 | -13.6% (inactive) | 

Assay: qHTS assay to identify small molecule agonists of the progesterone receptor (PR) signaling pathway - cell viability counter screen (AID 1346799; calls by dose curve; note: nearly all actives have a fitted effect of over 45% in size; note: potency is the fitted concentration of half-maximal effect)
Conditions: PR-UAS-bla HEK293T viability, CellTiter-Glo luminescence, 16 h; series mostly up to 92.4 µM; activity change, negative = cytotoxicity: at the top concentration
How it was run: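 Here, 3,000 PR-UAS-bla HEK293T cells per well were treated with compounds for 16 hr after a 6 hr preincubation at 37C and 5% CO2; cell viability is the CellTiter-Glo luminescence signal.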

Row | Structure (SMILES) | activity change, negative = cytotoxicity | Potency
32 | COC(=O)c1ccccc1CS(=O)(=O)NC(=O)Nc1nc(OC)cc(OC)n1 | 0.246% (inactive) | 
33 | BrCCc1ccccc1 | 14.6% (inactive) | 
34 | COc1cc(CC(C)N)cc(OC)c1OC (stereo unspecified) | 11.2% (inactive) | 
35 | ClC(Cl)(Cl)Cl | -13.1% (inactive) | 
36 | COC(=O)c1ccc(CBr)cc1 | 26.4% (inactive) | 
37 | COc1cc(CCN)cc(OC)c1OC | 1.71% (inactive) | 
38 | O=C(Cl)CCl | -18.7% (inactive) | 
39 | CC(C)NCC(O)c1ccc([N+](=O)[O-])cc1 (stereo unspecified) | -6.27% [at 42.5 µM] (inactive) | 
40 | CCOP(=S)(OCC)Oc1ccc(Cl)cc1Cl | -0.218% (inactive) | 
41 | O=C(O)C(F)(F)C(F)(F)C(F)(F)C(F)(F)C(F)(F)C(F)(F)F |  | 27.3 µM (active)
42 | NC1(c2ccccc2)CCCCC1 | 16.8% (inactive) | 
43 | CC(C)(C)C(=O)Cl | -1.99% (inactive) | 
44 | C#CC(C)(C)O | -0.2% (inactive) | 
45 | C=C(Cl)CCl | 3.53% (inactive) | 
46 | O=C(O)CBr | 0.24% (inactive) | 
47 | COC1=CC(=O)O[C@@H](/C=C/c2ccccc2)C1 | -21.6% (inactive) | 
48 | CCCC(C)(COC(N)=O)COC(N)=O | -12% (inactive) | 
49 | CCOC(=O)C(SP(=S)(OC)OC)c1ccccc1 (stereo unspecified) | 21.3% (inactive) | 
50 | CC(Cc1ccccc1)NCCn1cnc2c1c(=O)n(C)c(=O)n2C (stereo unspecified) | 11.1% (inactive) | 
51 | COc1ccc2c(C(=O)c3ccc(Cl)cc3)c(C)n(CC(=O)O)c2c1 | 0.784% [at 42.5 µM] (inactive) | 
52 | CCC1(CC)C(=O)C=CNC1=O | 0% [at 42.5 µM] (inactive) | 
53 | CC[C@H](O)C(C[C@H](C)N(C)C)(c1ccccc1)c1ccccc1 | -26.2% (inactive) | 
54 | CC1N=C(N)OC1c1ccccc1 (stereo unspecified) | -7.96% (inactive) | 
55 | O=C/C=C/c1ccco1 | 14.5% (inactive) | 
56 | C[C@H](N)C(=O)c1ccccc1 | -26.9% (inactive) | 

Assay: qHTS assay to identify small molecule antagonists of the TGF-beta/Smad signaling pathway - cell viability counter screen (AID 1346824); note: nearly all actives have a fitted effect of over 50% in size
Conditions: SBE-bla HEK293T viability, CellTiter-Glo luminescence; series mostly up to 76.8 µM; viability change, negative = cytotoxic: at the top concentration
How it was run: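 Cytotoxicity counter-screen run in the same wells as the beta-lactamase Smad reporter read: CellTiter-Glo luminescence after 30 min at room temperature. HEK 293T SBE-bla cells had 5 hr compound exposure at 37 C with TGF-beta1 (0.25 ng/mL stock).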

Row | Structure (SMILES) | viability change, negative = cytotoxic
57 | COC(=O)c1ccccc1CS(=O)(=O)NC(=O)Nc1nc(OC)cc(OC)n1 | 4.56% (inactive)
58 | BrCCc1ccccc1 | 19.6% (inactive)
59 | CN(C)CCN(C)C | 14.6% (inactive)
60 | COc1cc(CC(C)N)cc(OC)c1OC (stereo unspecified) | 5.94% (inactive)
61 | ClC(Cl)(Cl)Cl | 5.06% (inactive)
62 | COc1cc(CCN)cc(OC)c1OC | -3.54% (inactive)
63 | O=C(Cl)CCl | -7.57% (inactive)
64 | CC(C)NCC(O)c1ccc([N+](=O)[O-])cc1 (stereo unspecified) | 12.7% [at 35.3 µM] (inactive)
65 | CCOP(=S)(OCC)Oc1ccc(Cl)cc1Cl | -7.61% (inactive)
66 | O=C(O)C(F)(F)C(F)(F)C(F)(F)C(F)(F)C(F)(F)C(F)(F)F | 2.42% (inactive)
67 | NC1(c2ccccc2)CCCCC1 | 5.56% (inactive)
68 | COc1ccc(CN2CCNCC2)c(OC)c1OC | -2.64% [at 35.3 µM] (inactive)
69 | CC(C)(C)C(=O)Cl | -8.23% (inactive)
70 | Cc1ccc(S(=O)(=O)N[C@@H](CCCCN)C(=O)CCl)cc1 | -5.96% [at 35.3 µM] (inactive)
71 | Oc1ccc(Cc2ccc(O)cc2)cc1 | 8.8% (inactive)
72 | O=C(O)CBr | 10.1% (inactive)
73 | CC#Cc1cc(C)nc(Nc2ccccc2)n1 | -11% (inactive)
74 | CCOC(=O)Nc1cccc(OC(=O)Nc2ccccc2)c1 | -1.1% (inactive)
75 | COC1=CC(=O)O[C@@H](/C=C/c2ccccc2)C1 | -12.2% (inactive)
76 | CCCC(C)(COC(N)=O)COC(N)=O | -3.9% (inactive)
77 | CCOC(=O)C(SP(=S)(OC)OC)c1ccccc1 (stereo unspecified) | 10.5% (inactive)
78 | CCc1cc(OC)c(C[C@H](C)N)cc1OC | 7.64% (inactive)
79 | C=C1C[C@@H]2[C@H](CC[C@]3(C)C(=O)CC[C@@H]23)[C@@]2(C)C=CC(=O)C=C12 | -4.5% [at 35.3 µM] (inactive)
80 | CC(Cc1ccccc1)NCCn1cnc2c1c(=O)n(C)c(=O)n2C (stereo unspecified) | 1.33% (inactive)
81 | COc1ccc2c(C(=O)c3ccc(Cl)cc3)c(C)n(CC(=O)O)c2c1 | -8.65% [at 35.3 µM] (inactive)
82 | CCC1(CC)C(=O)C=CNC1=O | 9.32% [at 35.3 µM] (inactive)
83 | CC[C@H](O)C(C[C@H](C)N(C)C)(c1ccccc1)c1ccccc1 | 8.8% (inactive)
84 | O=C/C=C/c1ccco1 | 3.32% (inactive)
85 | O=C(Cl)/C=C/C(=O)Cl | 8.2% (inactive)
86 | C[C@H](N)C(=O)c1ccccc1 | 3.83% (inactive)
